test system: ROS1; settings: concentration: 1 μM, replicates: in singlicate; n = 1
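Note: KINOMEscan kinase panel screen.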

SMILES	%Inh [%]
COc1cc(Nc2nccc(N3CCC(NC(=O)Nc4cccc(C(C)=O)c4)C3)n2)cc(OC)c1OC (stereo not shown) [GSK1379753]	30
CCn1c(-c2nonc2N)nc2c(C#CC(C)(C)O)ncc(OCCCCN)c21.O=C(O)C(F)(F)F.O=C(O)C(F)(F)F [GSK507274]	0
COc1cc(Nc2nccc(-c3c(-c4cccc(NC(=O)c5c(F)cccc5F)c4)nn4ncccc34)n2)cc(OC)c1OC [GSK327238]	75
O=C(Nc1n[nH]c2nc(-c3ccc(O)cc3)ccc12)C1CC1 [SB-710363]	0
O=c1[nH]cc(-c2ccc(N3CCOCC3)cc2)c2sc(-c3cn[nH]c3)cc12 [GSK2276055]	0
O=C(Nc1cccc(-c2nn3ccccc3c2-c2ccnc(Nc3cccc(F)c3)n2)c1)c1c(F)ccc(F)c1Cl [GSK357952]	18
CC(C)c1nc(-c2cccc(NS(=O)(=O)c3c(F)cccc3F)c2F)c(-c2ccnc(Nc3ccc(N4CCOCC4)nc3)n2)s1 [GSK2008607]	35
CC(=O)N1CCN(c2ccc(Nc3nccc(-c4sc(C(C)C)nc4-c4cccc(NS(=O)(=O)c5cccc(Cl)c5)c4)n3)cn2)CC1 [GSK1660437]	21
O=C(Nc1cccc(-c2nn3ncccc3c2-c2ccnc(Nc3ccccc3)n2)c1)c1c(F)cccc1F [GSK198271]	28
Cl.c1ccc(-c2ccc3c(Nc4ccc5[nH]ncc5c4)ccnc3c2)nc1 [GW440137]	0
Cn1cc(-c2[nH]c3cc(NC(=O)[C@H](N)C4CCCCC4)cc4c3c2C=NNC4=O)cn1	37
CNC(=O)c1ccccc1Nc1nc(Nc2ccc(N3CCOCC3)cc2)ncc1Cl.Cl [GSK1576028]	90.9
c1ccc(-c2cnc3nccnn23)cc1 [AH20685]	0
CN(C)S(=O)(=O)c1cc(-c2ccc3nccc(-c4cccc(S(N)(=O)=O)c4)c3c2)cnc1N [GSK1669921]	0
COc1cccc(NC(=O)NC2CCN(c3ccnc(Nc4cc(OC)c(OC)c(OC)c4)n3)C2)c1 (stereo not shown) [GSK1379763]	23
C[C@@H](Oc1cc(-n2cnc3cc(-c4ccnc(NCCS(C)(=O)=O)c4)ccc32)sc1C(N)=O)c1ccccc1Cl [GSK907232]	13
Fc1ccc(-c2ncn(C3CCNCC3)c2-c2ccnc(Oc3ccc(-c4ccccc4)cc3)n2)cc1 [SB-245391]	0
COc1cccc(C(=O)Nc2cccc(Oc3ccc4nc(NC(=O)C5CC5)cn4n3)c2)c1	0
Nc1ncc(-c2cccnc2)c2scc(-c3ccc4c(c3)CCN4C(=O)Cc3ccccc3)c12 [GSK683281]	27

SMILES	%Inh [%]
Cc1occc1-c1ncc(OC[C@@H](N)Cc2c[nH]c3ccccc23)cc1-c1ccc2[nH]nc(C)c2c1.O=C(O)C(F)(F)F [GSK682037]	26
Nc1n[nH]c2cnc(-c3ccccc3)cc12 [SB-642124]	0
Cc1ccc(S(=O)(=O)Nc2ccc(Nc3nccc(Nc4cccc5[nH]ncc45)n3)cc2)cc1 [GSK581271]	25
c1ccc(-c2n[nH]cc2Nc2ccnc3ccccc23)nc1 [GW694077]	9
COc1ccc(Nc2nccc(NCCNC(=O)c3cc4ccccc4s3)n2)cc1 [GSK1379896]	9
Cc1ccc(F)c(C(=O)Nc2cccc(-c3nn4ccccc4c3-c3ccnc(Nc4cccc(F)c4)n3)c2)c1F [GSK361061]	21
CC(C)(C)c1ccc2nccc(Nc3cccc(O)c3)c2c1 [GW856795]	0
COc1cc(Nc2ncc3c(C)nc(-c4cc5ccccc5[nH]4)n3n2)cc(OC)c1OC [GW869516]	0
COC(=O)Nc1nc2ccc(Oc3ccc(NC(=O)Nc4cc(C(F)(F)F)ccc4F)cc3)cc2n1C.Cl [GW692089]	28
CCCCc1nn2ncccc2c1-c1ccnc(Nc2ccc(N3CCN(C)CC3)cc2)n1 [GW684941]	71
O=C(O)C(F)(F)F.O=C(O)C(F)(F)F.O=c1[nH]ccc2nc(N[C@@H]3CCCNC3)nc(Nc3ccc(S(=O)(=O)N4CCOCC4)cc3)c12 [GSK2177277]	71
Cl.Cl.NCC(C(=O)Nc1cc(Br)c(-c2ccnc3[nH]ccc23)s1)c1ccccc1 (stereo not shown) [GSK1269851]	12
COc1ccc(-c2coc3ccc(-c4nnc(SCc5ccc(OC)c(C(F)(F)F)c5)o4)cc23)cc1	0
COc1cccc(-c2ccc3c(NC(=O)C4CC4)n[nH]c3n2)c1 [SB-710903]	0
Oc1cc(Nc2ccnc3cc(I)ccc23)ccc1F [GW552771]	0
COc1cc2c(cc1OCCN1CCNCC1)ncc1c3ccc(C#N)cc3[nH]c21	0
CCS(=O)(=O)c1ccc(OC)c(Nc2nccc(-c3c(-c4cccc(NC(=O)c5c(F)cccc5F)c4)nn4ncccc34)n2)c1 [GSK326180]	0
Cc1cccc(Nc2nc(N[C@H]3CCNC3)ncc2C(N)=O)c1.Cl [GSK2197149]	32
